The record followed here is PubChem BioAssay (NCI).

Compounds without any hit were thinned out: in the full panel of roughly 83,000, 20% have a hit.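 A percent growth of 40 corresponds to 60% growth inhibition; 0 means no net growth; -100 means all cells died. Active threshold: below 10.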 Active and inactive are the calls of the source.

The assay has as its system SNB-75 CNS. In words: NCI-60 one-dose screen, 48 h (100 = growth as untreated, 0 = no growth, -100 = all killed). The note with it: 10 µM unless noted. As for the experimental part: Growth inhibition of the SNB-75 human tumor cell line is measured as a screen for anti-cancer activity. Cells are grown in 96 well plates and exposed to the test compound for 48 hours. Compounds are tested at a single concentration, which is 10^-5 M for most compounds. The reported endpoint is percent growth (GI% or GIPRCNT), where numbers from 0 - 100% represent growth inhibition, and numbers from -100% - 0 represent cell death. For example, a value of 40 represents 60% growth inhibition. A value of 0 means no net growth occurred over the course of the experiment. A value of -40 indicates 40% of cells at the beginning of the experiment died by the end of the experiment. A value of -100 means all cells are dead at the end of the experiment.
NCI-60 Human Tumor Cell Lines Screen was performed using the standard one-dose NCI protocol, which is described in more detail at https://dtp.cancer.gov/discovery_development/nci-60/default.htm.
Compounds with GIPRCNT values below 10 were considered active. Activity score was based on GIPRCNT using the following formula: […]
Score is 0 for GIPRCNT values of 100 or above, 50 for GIPRCNT values of 0, and 100 for GIPRCNT values of -100.
For `O=[N+]([O-])c1ccc(N/N=C/c2ccccc2O)nc1`, the growth was 52.9% (inactive). The value for `O=C1OC(/C=C/c2ccccc2)=NC/1=C/c1ccccc1[N+](=O)[O-]` was 82% (inactive). As for `CCN1CCN(Cc2ccc(NC(=O)Nc3ccc(-n4ccc5c(NC(=O)c6ccccc6)nccc54)cc3)cc2C(F)(F)F)CC1`, the growth is -88.2% (active). The value for `O=C1/C(=C/N2N=C(c3ccc(Cl)cc3)CC2c2ccccc2O)SC(=S)N1c1cccc(C(F)(F)F)c1` (stereo not given) was 38.4% (inactive).

For `Oc1ccc(-c2nnc3c4[nH]ccc4ncn23)cc1`, the growth was 78.8% (inactive). The value for `Cc1ccc(C)c(NC(=O)c2sc3c(=O)[nH]cnc3c2C)c1` was 81.1% (inactive); that for `CCCCSc1ncnc2c1ncn2C1CCCCO1` (stereo not given) was 104% (inactive); that for `CCOC(=O)C1=C(C)NC(=S)NC1c1ccccc1` (stereo not given) was 82.6% (inactive). On to `Cc1cccc2nc3ccccc3c(Nc3ccc(NS(C)(=O)=O)cc3)c12`, for which the growth is 68.3% (inactive).

For the compound `Nc1cc(C(=O)O)cc(C(=O)O)c1`, the growth was 99.2% (inactive). The value for `COc1ccc(/C=N/NC(N)=S)c(OC)n1` was 79.5% (inactive). `CN(C)CCCn1c(=O)c2cc([N+](=O)[O-])ccc2c2cnc3[nH]ccc3c21`: the growth is 49.5% (inactive). As to `CCOC(=O)CCN(CCC(=O)OCC)c1ccccc1`, the growth is 93.9% (inactive).

In the case of `CC(=O)O[C@@H]1CC2C(C)(C)CCCC2(C)C2=C1C(=O)C(C(C)C)=CC2=O` (stereo not given in full), the growth is -11.8% (active). For the compound `COc1ccc(Nc2nc(N)nc3c(=O)[nH]ccc23)cc1`, the growth is 107% (inactive).

Take `N/C(=N\O)c1ncc(-c2ccc(C(F)(F)F)cc2)c(NC2CCCCCC2)n1`: the growth is -41.4% [100 µM] (active). The value for `CCN(CC)CC(=O)Nc1c(C)cc(C(=O)NN)cc1C` was 84.9% (inactive); that for `COc1ccc(C(=O)OC2C(OC3C(O)COC(O[C@H]4C[C@H]5[C@@H]6CC=C7C[C@@H](O)CC[C@]7(C)[C@H]6CC[C@]5(C)[C@H]4[C@H](C)C(=O)CCC(C)C)C3OC(=O)C(C)C)OCC(O)C2O)cc1` (stereo not given in full) was 21.4% (inactive). The value for `NNc1ccc(S(N)(=O)=O)cc1` was 89.9% (inactive); that for `CCN1C(=O)N(CC)C2C1NN=c1s/c(=C\c3ccc(Br)cc3)c(=O)n12` (stereo not given) was 26.2% (inactive); that for `CC1=C(/C=C/C(C)=C/C=C(C(=O)O)\C(C)=C\C(=O)O)C(C)(C)CCC1` was 87.5% (inactive). With `O=C(O)CSc1ccc(NCc2oc(CO)cc(=O)c2O)cc1`, the growth is 87% (inactive). With `CCN(CC)c1cc(C)c(Cc2c(OC)ccc3ccccc23)cc1C`, the growth was 91.1% (inactive). Regarding `N#CCCn1cnc2c(N)ncnc21`, the growth is 93.8% (inactive). The value for `CCOC(=O)C(CCCCC(NC(C)=O)(C(=O)OCC)C(=O)OCC)(NC(C)=O)C(=O)OCC` was 95.3% (inactive); that for `COc1ccc2nc3ccccc3c(NCc3ccc(Cl)cc3)c2c1` was 57.6% (inactive); that for `NC(CCC(=O)NC(CS)C(=O)NCC(=O)O)C(=O)O` (stereo not given) was 95.6% (inactive). The value for `C=C1C(=O)O[C@H]2[C@H]1CC/C(COC(=O)NCc1cccc(OC)c1)=C\CC[C@@]1(C)O[C@@H]21` was 71.1% (inactive). The value for `COC(=O)c1ccc2c(c1)nc(-c1cc3ccccc3[nH]c1=O)n2-c1cc(C(C)(C)C)[nH]n1` was 101% (inactive); that for `CCS(=O)(=O)Nc1cccc(Nc2c3cccc(C)c3nc3c(C)cccc23)c1OC` was 21.7% (inactive); that for `CCCCCCCCCCCCCCCCCC1=NCCN1CCO` was 80.6% (inactive). `CCOC(=O)Nc1ccc2nc(Sc3ccc(Cl)cc3)sc2c1`: the growth is -12% (active). Turning to `CCCCCCCCCCCCNC(=O)N[C@H](C(=O)N[C@H]1/C=C/OCCNC(=O)/C=C/[C@H](C(C)C)NC1=O)C(C)C`, the growth is 46.5% (inactive). In the case of `CCCCCCCCN(CCCCCCCC)C(=O)CCl`, the growth is 95.4% (inactive).

`S=C(Nc1ccc(Cl)cc1)Nc1ccc(Cl)cc1` (tested in a mixture with another compound): the growth is 16.8% (inactive). Turning to `Cn1c(-c2ccccc2)cc(=O)n1-c1ccccc1`, the growth was 92.9% (inactive). For the compound `O=C(Nc1cccc(-n2ccc3c(NC(=O)c4ccccc4)nccc32)c1)c1ccc(N2CCOCC2)c(C(F)(F)F)c1`, the growth was -12.5% (active). On to `COc1cc2c(c(OC)c1O)C(=O)C(OC)C(c1ccc(O)c(O)c1)O2` (stereo not given), for which the growth was -8.14% (active).

For `Cc1ccc(C(=O)CC(=O)C(F)(F)C(F)(F)C(F)(F)F)s1`, the growth was 96% (inactive). Consider `CC(C)c1cccc(C#N)c1`, for which the growth was 83.7% (inactive).
